About 2,100 (3.2%) of roughly 65,000 compounds showed an effect of 50% or more. The median lay at about -52%. The list comes from a sample in which strong results are over-represented; it also holds similar structures and randomly drawn compounds.
system: Plasmodium falciparum; assay: Screen against P. falciparum Asexual Blood Stage (ABS), at 5uM; type: functional, Dd2; conditions: tested at 5 uM

SMILES | INHIBITION [%]
CCCNc1ncc(-c2cc(C3CC3)nc(N)c2C#N)cn1 | 55.8
COc1ccc(CNCc2c(C(C)C)nn(C)c2OC)cn1 | 60.8
CCCS(=O)(=O)N1CCC2(CC1)CN(C(=O)N(C)C)c1ccccc12 | -7.36
O=C(Cn1ccnc1)N1C[C@@H]2CC[C@H](Oc3ccc(Cl)cc3)[C@@H]2C1 | -41.4
Cc1nc(C2CCCN2Cc2nnc(C3CC3)o2)no1 (stereo not drawn) | -171
CCc1ccccc1N1CC(c2nnc(N)s2)CC1=O (stereo not drawn) | -94.9
COc1ccc(CNCCc2cc(F)cc3c2OCOC3)cc1O | 37
NCc1ccc(OC(F)F)cc1OC(F)F | -38.5
c1ccc(-c2nc3c(c(NCCc4c[nH]cn4)n2)CCNC3)cc1 | 51.1
CN1[C@@H](C(=O)NCC2CC2)C[C@@H]2CN(Cc3ccco3)C[C@@H]21 | -99
O=C(NCc1nncn1-c1ccccc1)C1CCCCC1 | -107
CN1CCOC(CNC(=O)COc2ccc(F)cc2F)C1 (stereo not drawn) | -69.6
CN1N=C(C(=O)N(Cc2ccco2)C2CC2)CCC1=O | -127
CCC[C@H]1CN(S(=O)(=O)c2ccccc2)C[C@@H]1N | 16.5
COc1c(CNCC(O)c2cccc(F)c2)c(C(C)C)nn1C (stereo not drawn) | 63.5
CCCc1nc(N2CCN(Cc3ccccn3)CC2)c2cnn(C)c2n1 | 19.2
CN1CCc2cc(C(CNS(=O)(=O)c3cccs3)N3CCCC3)ccc21 (stereo not drawn) | 15.5
CCC(CNC(=O)c1ccccc1Br)N1CCc2ccccc2C1 (stereo not drawn) | 41.5
Cc1cc(CN2CCC(CNS(=O)(=O)c3c(C)noc3C)CC2)c(C)o1 | 28.4
Cc1cccc(OCCNC(=O)CN2CCCC2c2noc(C)n2)c1 (stereo not drawn) | 31.6
CN1CCN(c2ccc3ccc(C(=O)N4CCCO4)cn23)CC1 | 6.88
CN1CCOC(CNCCOc2cccc(C#N)c2)C1 (stereo not drawn) | -70.4

SMILES | INHIBITION [%]
OC1(CN2CCC(Oc3cccnc3)CC2)CNCCOC1 (stereo not drawn) | -73.6
COC[C@@]12CCO[C@@H]1CCN(Cc1ccccc1OC)C2 | 29.7
O=C(c1ccccc1)N1CCN(CC(O)c2ccc(F)cc2)CC1 (stereo not drawn) | -120
CN1CCC(c2cccc(Cc3ccc(F)cc3)n2)CC1 | 0.302
COc1cccc(CN2C[C@@H]3COC[C@]3(COc3cccnc3)C2)c1 | 16.9
CC(C)Nc1nc(N2CCCC2)nc2c1CN(c1ncc(F)cn1)CC2 | 23.3
O=C(C1CCOC1)N1CC2(CCN(c3ccccc3)C2)C1 (stereo not drawn) | -3.52
Cc1cc(-c2cnc(N3CCSCC3)nc2C(C)C)on1 | 63.8
COCC(=O)N1CCOC2(CCCN(c3cnccn3)C2)C1 (stereo not drawn) | -88.3
CC1(C(=O)NCc2cccc(C(F)(F)F)c2)CCOCC1 | -26.5
Cn1cc(N2CC3(CCN(Cc4ccoc4)CC3)OCC2=O)cn1 | -50.3
CN(C)C(=O)c1cnc2n1CCN(Cc1ccc3c(c1)OCO3)C2 | 24.3
CCN1CCCC(O)(CN(C)Cc2ccccc2F)C1 (stereo not drawn) | 57.5
O[C@@H]1C[C@H]2CN(Cc3ccccc3)[C@H](Cc3ccccc3)CN2C1 | 69.1
COc1ccc(CN2CCCC2c2cccc(F)c2)c(OC)c1OC (stereo not drawn) | 60.2
COc1ccc(Oc2nccc3occc23)cc1CN1CCCC1 | 61.8
Cc1csc(N2CCN(C3CCc4ccccc4C3)CC2)n1 (stereo not drawn) | -22.1
Cc1cnn(CCNCc2csc(-c3ccc(F)cc3)n2)c1 | -58
COc1cc(N2C[C@H]3CCC[C@@H](CN4CCCC4)[C@H]3C2)ncn1 | -13.2
Cc1ccsc1CN1CCc2c(nc(N3CCCCC3C)[nH]c2=O)C1 (stereo not drawn) | -14.7
Cc1occc1C(=O)N1CCCC(c2nncn2C)C1 (stereo not drawn) | -65.6
CCc1cc(NCCc2cccnc2)n2nc(C)c(C)c2n1 | -108.7

SMILES | INHIBITION [%]
CNC(=O)CNC1CC2(CCN(c3ncccn3)CC2)c2ccccc21 (stereo not drawn) | -84.5
CN(C)CC(C)(C)Cn1cnc(-c2ccccc2)c1-c1ccncc1 | 1.44
Cc1cnc(CN(Cc2ccc(C#N)cc2F)C2CCN(C)C2)o1 (stereo not drawn) | 12.5
Cn1cc(CN2CCCC23CCN(S(C)(=O)=O)CC3)cn1 | -54.3
CCOC(=O)C1CCN(c2cc(C(=O)N3CCOCC3)nc(C)n2)CC1 | -5.84
Fc1cccc(OC2CCN(Cc3ncc[nH]3)CC2)c1 | 36.9
CC(C)c1ccc(CN2CCC(CNS(=O)(=O)C3CC3)C2)cc1 (stereo not drawn) | 59.4
CN1C(Cn2cccn2)C[C@@H]2CN(C(=O)c3cccc(C#N)c3)CC[C@@H]21 (stereo partly drawn) | -95.8
CC(C)N[C@@H]1CC[C@@H]1NC(=O)c1ccccc1OC(F)(F)C(F)F | 54.4
COc1ccc(NC2CCc3c2[nH]c(=O)n(C2CCCCC2)c3=O)cc1 (stereo not drawn) | -98.2
CC(NC(=O)N1CCN(c2cccs2)CC1)c1ccc(C#N)cc1 (stereo not drawn) | 63.2
CN(C)c1ncc(CNC(=O)Nc2ccccc2F)n1C | -31
CCn1cc(NC(=O)CN2CCC(Oc3ccc(F)cc3)CC2)c(C)n1 | -33.8
COc1ccc(C(C)NC(=O)C2CCN(S(C)(=O)=O)CC2)cc1C (stereo not drawn) | -118
Cc1csc2c(N3CCC(NCCCC4CCOC4)CC3)ncnc12 (stereo not drawn) | -85.3
CCc1cccc(N2CCC(NC(=O)c3ccco3)CC2)c1 | 60.4
CN1CCN(C[C@@H]2CN(C(=O)c3ccccc3C#N)C[C@@H]2CO)CC1 | -106
CCc1c(-c2ccccc2)nc2c(c(C)c(C)n2CCN(C)C)c1N | 67.6
CC(C)COc1cncc(N2CCCN(c3ncccn3)CC2)n1 | -186
Cc1cccc(CN2CCCC3(CCN(CC4CCCO4)CC3)C2)n1 (stereo not drawn) | 45.2
O=C1CO[C@@H]2CN(S(=O)(=O)c3ccccc3F)C[C@H]2N1 | -30.8
Cc1noc(C)c1CN1C[C@@H](N(C)Cc2ccco2)[C@H]2OCCC[C@H]21 | 50.4

SMILES | INHIBITION [%]
Cc1cc(C)n(CC2CCCN2C(=O)c2cn[nH]c2C)n1 (stereo not drawn) | -90
Cc1noc(NC(=O)c2cccc(Br)c2)n1 | -81.9
Cc1ccc(CN2CCc3ncnc(OC(C)C)c3CC2)s1 | 0.437
O=C(CCCNCc1ccc(Cl)c2cccnc12)NC1CC1 | 11.3
Cc1ncc2c(n1)CN(Cc1nnc(Cc3ccccc3)o1)CC2 | -25
Fc1ccc(NC2CCCN(Cc3ccncc3)C2)cc1 (stereo not drawn) | -65.4
COCC(=O)N1C[C@H]2CN(Cc3cccc(F)c3)C(=O)[C@H]2C1 | -63.1
Cc1n[nH]cc1CNC1CCN(c2ccc(F)cc2)CC1 | -38.1
Fc1ccccc1CNc1ccnc(C2CCNCC2)c1 | 66.5
CN(C)C1CC2(CCN(C(=O)C3(C#N)CC3)CC2)c2ccccc21 (stereo not drawn) | -28.5
Cc1c(NC(=O)N(C)CCO)cccc1OC1CCCC1 | -65.2
CCOc1ccc(Cl)cc1CNCCCn1ccnc1 | 52.8
COC(=O)NCC(=O)N1CCC(c2cc3ccccc3[nH]2)CC1 | -109
c1cnc(N2CCCC(c3cncc(-n4ccnc4)n3)C2)nc1 (stereo not drawn) | -20.6
CS(=O)(=O)N1CC2(CCCN2Cc2ccc(Cl)cc2)Cc2ccccc21 (stereo not drawn) | -33
CCN1CCCC(O)(CN(C)Cc2ccc(C)o2)C1 (stereo not drawn) | 20.1
CCn1nc(C)c(CN(Cc2ccccn2)Cc2ccccc2Cl)c1C | -33.9
CCOC1CCC2(CCN(C(=O)c3csnn3)CC2)c2ccccc21 (stereo not drawn) | -79.6
CC(Cn1cccn1)NC(=O)NCc1ccc(OC2CCCC2)nc1 (stereo not drawn) | -90.4
CCC1=N[C@@]2(CC[C@@H]3CN(Cc4ccccc4F)C[C@@H]32)C(=O)N1CC | 39.8
c1ccc(-c2cc(CNCCN3CCOCC3)c3nnnn3c2)cc1 | -57.2
CSc1nccc(N2CCC(NCCN3CCOCC3)CC2)n1 | -47.4

SMILES | INHIBITION [%]
O=C(NC1=NCCCN1c1ccc(Cl)cc1)c1cccc(Cl)c1 | -55.5
CC(C)c1nn(C)c(N(C)C)c1CNC1CCc2cc(F)ccc21 (stereo not drawn) | 0.843
O=C(NCc1cc[nH]n1)NCC(c1ccc(F)cc1)N1CCOCC1 (stereo not drawn) | -39
CC(C)Nc1nc(-c2ccccc2)nc2c1CCN(C(=O)C1CC1)CC2 | 27.8
COc1cc(CNCc2ccnc(N3CCCC3)c2)cc(OC)c1 | 61.5
COCC1CN(Cc2ccccn2)Cc2nn(C)cc21 (stereo not drawn) | -9.17
O=C(Nc1ccccc1)C1CN(Cc2ccco2)CC12CCOCC2 (stereo not drawn) | -3.58
CS(=O)(=O)NCCCN1CCCC1c1ccsc1 (stereo not drawn) | -73.1
O=C(Cn1ccc2ccccc21)NC[C@@H]1CCCN2CCCC[C@H]12 | -14.5
Nc1cc(N2CCC(c3cc(Cc4ccccc4)n[nH]3)CC2)ccn1 | 11.1
Cc1cccc(C2(CNC(=O)C(C)NC(N)=O)CCCC2)c1 (stereo not drawn) | 69.9
Cc1cnn(CC2CCCN2C(=O)c2ccc(OC(C)C)nc2)c1 (stereo not drawn) | -94.7
c1cncc(-c2noc(CNc3ncnc4c3CCNCC4)n2)c1 | -88.2
CCn1cc(CN2CCC(c3[nH]ncc3S(C)(=O)=O)C2)cn1 (stereo not drawn) | -44
CNc1cccc(C2CCCN(C(=O)Cc3ccccc3)C2)n1 (stereo not drawn) | -62.3
CN(C)CCOCC1CN(Cc2cccs2)Cc2ccnn2C1 (stereo not drawn) | 63.4
Brc1ccc(-c2nnc(CN(Cc3cccs3)CC3CCCO3)o2)s1 (stereo not drawn) | -45.2
COc1cccc([C@H]2CN(C(=O)c3ccccc3)[C@@H]3CCCN[C@H]23)c1 | 56.5
Cc1noc(C)c1CN1CCCCC1CCc1ccc(O)cc1 (stereo not drawn) | 51.5
Cc1nn(C)c(N2CCOCC2)c1CNCc1nccs1 | -58.2

Reference: ChEMBL document CHEMBL4513216, “Probing the Open Global Health Chemical Diversity Library for Multistage-Active Starting Points for Next-Generation Antimalarials” (ACS Infect Dis, 2020)
